Only some compounds are listed: those with a hit (about 21% of all), similar ones and a draw of the others.
Shiga toxin inh – Shiga toxin inhibition. Vero cells, Shiga toxin protein synthesis inhibition reporter. inhibition, % at 38.7 µM. actives 9.2% (n = 290,000). AID 2315; in the data active means inhibition mostly above about 28%, no sharp cut-off; inactive means mostly below about 43%; further: 0% is about no effect
NS1 function inh – influenza NS1 inhibition | Potency, µM (series often up to 46.1 µM), without a hit: top-dose activity, positive = more growth | actives 0.4% (n = 270,000) | AID 2326; further: potency means the concentration at half of the fitted maximal effect; actives are rising curves; nearly all actives have a fitted effect of over 50% in size
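Recovery from NS1-induced slow growth read by OD600 in budding yeast switched to galactose assay medium (pH 6.0, -URA) at 1:100 dilution. Compound 23 nl per well; the matching strain lacking NS1 serves as control.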
Pf growth 48h – P. falciparum growth inhibition at 48 hours (one generation) | P. falciparum luciferase growth in erythrocytes, 48 h | Potency, µM (titrated, usually from 28.7 µM), inactives show at the highest dose activity change, negative = inhibition, actives largely listed as inhibitors | actives 5.9% (n = 310,000); active means well fitted inhibition curve with a large enough effect; inconclusive means small, poorly fitted or top-dose-only effect, or another doubt; inactive means no such curve, though single readings can be large or run the other way; further: potency means the concentration at half of the fitted maximal effect; on the % scale 0 is the no-effect control and ±100 the full control effect
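Parasite viability was followed by luminescence of a genomically integrated firefly luciferase. Cultures held 0.1% parasitemia at 2% hematocrit (final), incubated under 5% CO2 at 37 C.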
SARS PLpro yeast – inhibitors of SARS-CoV papain-like protease in yeast; Potency, µM (series often up to 32.9 µM), without a hit: at the top dose activity, positive = growth rescue, actives largely listed as activators; S. cerevisiae expressing SARS-CoV PLpro, growth rescue; actives 0.19% (n = 330,000); further: potency means the concentration at half of the fitted maximal effect; 0% is about no effect; nearly all actives have a fitted effect of over 55% in size
CHX counter – counter-screen hit for Shiga toxin inhibitors, cycloheximide; actives 12% (n = 300,000); cell reporter, cycloheximide protein synthesis inhibition counterscreen; max response, %; in the data active means max response mostly above about 13%, no sharp cut-off; inactive means mostly below about 14%; further: read at 38.3 µM for the half of the compounds with a filed dose; 0% is about no effect
Pf growth 96h – inhibits malaria parasite growth, 96 h. Potency, µM (highest dose often 28.7 µM), for inactives: top-dose activity change, negative = inhibition, most hits filed as inhibitors. P. falciparum luciferase reporter growth, 96 h. actives 6.9% (n = 320,000); active means well fitted inhibition curve with a large enough effect; inconclusive means small, poorly fitted or top-dose-only effect, or another doubt; inactive means no such curve, though single readings can be large or run the other way; further: potency means the concentration at half of the fitted maximal effect; on the % scale 0 is the no-effect control and ±100 the full control effect
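Infected RBCs, 2% Hct / 0.05% parasitemia final; luciferase-reporter P. falciparum; cpd 96 h, 37 C, 5% CO2; luciferase detection reagent; luminescence.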
Starred values were filed as active, the others as inactive; ? = inconclusive; nt = no result shown; + = active, no number. Unless noted, the call rests on the fitted dose curve.

SMILES	Shiga toxin inh	NS1 function inh	Pf growth 48h	SARS PLpro yeast	CHX counter	Pf growth 96h
COc1ccc(C(=O)N[C@H](C(=O)OCc2cc(=O)oc3cc(C)ccc23)C(C)C)cc1	6	-2%	-4%	-2%	7	3%
N#Cc1ccc(/C=C\c2nccc3c2[nH]c2ccccc23)cc1	17	nt	3.3µM*	-5%	6	-26%
CCOc1ccc(/C=C2/C(=O)N(c3ccc(OC)cc3)C(=S)N2CC(=O)OC)cc1OCC	12*	-3%	?	-27%	30*	?
Cc1cccc(OCC(=O)Nc2ccccc2N2CCCCC2)c1	-8	-73%	?	-9%	-3	-10%
CCOC(=O)C1=C(COC(=O)[C@@H]2CCCN2S(=O)(=O)c2ccc(C)cc2)NC(=O)NC1C (some centres not stated)	10	13%	14%	-1%	12*	20%
C/C(CC(=O)Nc1cccc2c1CCCC2)=N\NC(=O)c1cccc2ccccc12	-7	15%	-6%	-11%	-2	13µM*
O=C(NC(=S)N1CCc2ccccc21)c1ccccc1	-13	-37%	?	0%	1	?
CCOC(=O)C1=C(C)N(c2ccc(C)cc2)C(=O)/C1=C\c1ccc(O)c(OC)c1	8	20%	?	0%	7	-30%
O=C(CNC(=O)C1CCCCC1)NNC(=O)c1ccccc1Br	-7	1%	?	0%	-2	?
COc1ccc(C2/C=C\CN(C(=O)C3CC3)C(C)C(=O)N2Cc2ccc(F)cc2)cc1 (configuration not stated)	-5	nt	nt	nt	6	nt
COc1cc(C(=S)N2CCOCC2)cc(OC)c1OC(=O)c1cccc(C)c1	-11	20%	?	8%	-2	59%
O=C(c1cc(C2CC2)nc2ccc(Br)cc12)N1N=C(C(F)F)CC1(O)C(F)F (configuration not stated)	-11	-42%	?	-34%	-6	9.3µM*
Cc1cc(NC(=O)c2ccc(C)c([N+](=O)[O-])c2)no1	32*	nt	41%	2%	31	?
CC(=O)Nc1sc(N/N=C\c2ccccc2F)nc1-c1cccs1	62*	-7%	?	2%	38*	-59%
O=C(NC1CC2CCC(C1)N2Cc1ccccc1)c1ccccc1Cl (configuration not stated)	-2	5%	1%	0%	-2	13µM*
O=C(N/N=C\c1cn[nH]c1-c1ccccc1)c1cccs1	+	-10%	25%	-28%	40*	26%
CCOc1ccc(S(=O)(=O)N2CCN(C(=O)C3CSC4(C)CCC(=O)N34)CC2)cc1 (configuration not stated)	nt	nt	-28%	4%	nt	?
COc1cc(C(C)=O)ccc1OCC(=O)N1CCc2ccccc2C1	-3	8%	-22%	9%	-3	?
COc1cc(OC)c(N(C)S(=O)(=O)c2cccc(C(=O)Nc3nccs3)c2)cc1Cl	nt	nt	nt	-23%	nt	nt
CCOc1cc(CNS(=O)(=O)c2ccc3c(c2)CC(=O)N3C)cc(OCC)c1OCC	-7	18%	-29%	-2%	-4	11%
COc1ccc(NC(=O)NCCC2=CCCCC2)cc1	71*	-7%	74%	1%	28*	33%
CCN(CC)CCCNC(=O)CNC(=O)c1nn(-c2ccc(OC)cc2)c(=O)c2ccccc12	-3	nt	-14%	4%	-2	9.3µM*
O=C(Nc1ccc(NC(=O)c2cccs2)cc1)c1ccc2c(c1)OCCO2	-7	8%	151%	-1%	1	36%
Cc1ccccc1Nc1ncc(C#N)c(N)n1	33*	-3%	14%	1%	16	?
Cc1ccc(CC2C(=O)N(c3cc(Cl)ccn3)C(=O)C2C)cc1 (configuration not stated)	43*	4%	-7%	-1%	23*	85%
SMILES	Shiga toxin inh	NS1 function inh	Pf growth 48h	SARS PLpro yeast	CHX counter	Pf growth 96h
COc1cc(OC)cc(C(=O)Nc2nc3ccccc3[nH]2)c1	129*	-5%	?	-5%	59*	nt
CCN(CC)C(=O)Cn1cc(C(=O)C(=O)NCc2ccco2)c2ccccc21	33	nt	?	-1%	4	13%
Cc1cc(=O)[nH]c(N/N=C/c2c[nH]c3ccccc23)n1	27	7%	?	-1%	29*	5%
O=C(COC(=O)c1cccc(-n2cnnn2)c1)c1ccccc1	31*	-16%	34%	-6%	20*	63%
O=S(=O)(O)c1ccc(-c2nnc(-c3ccccn3)nc2-c2ccc(S(=O)(=O)O)o2)o1	nt	-5%	nt	nt	nt	nt
COc1cccc(C(=O)Nc2cccc(NC(C)=O)c2)c1	29	5%	31%	-2%	11	?
O=C(O)CCCNC(=O)/C=C/c1ccco1	-9	-3%	33%	0%	-2	55%
O=c1[nH]cnc2nn(-c3ccccc3)nc12	84*	-12%	275%	0%	14	nt
CCOC(=O)C1(CCOC)CCN(C(=O)Cc2ccc3ccccc3c2)CC1	5	17%	-16%	2%	-2	?
CCCCn1nc(NC(=O)c2cccs2)c2cc3ccccc3nc21	34	-10%	22%	-21%	10	58%
CC1(C)C/C(=N\NC(=S)Nc2ccccc2F)c2cc(O)ccc2O1	-6	nt	13µM*	4%	-4	10µM*
N#Cc1ccc(C(=O)Nc2nc3ccccc3[nH]2)cc1	59*	4%	63%	-1%	35*	156%
Cc1ccc(S(=O)(=O)NN2Cc3ccccc3C2=N)cc1	-7	nt	9%	2%	1	23%
COc1ccc(S(=O)(=O)N2CCC(C(=O)NCc3ccco3)CC2)cc1	-7	-3%	3.3µM*	6%	1	?
COc1ccccc1C(=O)Nc1sc2c(c1C(=O)NCc1ccco1)CCCC2	5	2%	nt	18%	-2	75%
CCc1ccccc1NC(=O)C1CCCN(c2ncccn2)C1 (configuration not stated)	-3	2%	8%	-2%	-3	4%
O=C(COC(=O)c1cccc(OC(F)F)c1)NCC1CCCO1 (configuration not stated)	nt	nt	nt	-10%	nt	nt
CC(C)(C)c1ccc(Cn2cnc(-c3ccc([N+](=O)[O-])cc3)c2)cc1	54*	1%	67%	4%	40*	?
O=C1CCN(C(=O)/C=C/c2ccccc2)c2ccccc21	41*	-4%	46%	-1%	28*	?

Compound activity as filed in PubChem BioAssay.
